Results filed as inconclusive are left out. The source made the active and inactive calls. Calls come from the whole dose curve.
Test: qHTS assay to identify small molecule agonists of the NFkB signaling pathway - cell viability counter screen (AID 1159515); note: nearly all actives have a fitted effect of over 55% in size
Settings: NFkB-bla ME-180 viability, CellTiter-Glo luminescence, 5 h; series mostly up to 61 µM
Source text: National Center for Advancing Translational Sciences [NCATS]
NIH Chemical Genomics Center [NCGC]
U.S. Environmental Protection Agency [EPA]
National Institutes of Environmental Health Sciences [NIEHS]
National Toxicology Program [NTP]
U.S. Food and Drug Administration [FDA]
Transcription factors and their stimulated target gene expression play pivotal roles across many cellular processes including responses to environmental stimuli. Proper regulation of associated pathways is critical to maintain cell health and function. Constitutive activation of transcription factor pathways has been implicated in tumors as it may block cellular functions such as apoptosis and lead to invasion and metastasis. One important transcription factor that stimulates gene expression in response to cytokines, UV radiation, and other stimuli is nuclear factor-kappa B (NFkB). To measure activation of the NFkB pathway, the CellSensor NFkB-bla ME-180 cell line (Life Technologies, Carlsbad, CA) that stably expresses beta-lactamase reporter gene under the regulation of a NF-kB response element was used. This assay allows measurement of the NFkB pathway activity induced by compounds in a ME-180 cell line. This system quantitates NF-kB activity using a FRET-based assay system where beta-lactamase expression disrupts FRET, allowing for fluorescent measurement of activity. This cell line has been used to screen the Tox21 10K compound library and to identify compounds that induce the NFkB pathway activity. The cytotoxicity of the Tox21 compound library against the NFkB-bla ME-180 cell line was tested in parallel by measuring cell viability using the CellTiter-Glo assay in the same wells.
Tox21 Assay Protocol Summary:
NFkB-bla ME-180 cells were dispensed at 2,000 cells/6 uL of assay medium per well into black wall/clear-bottom 1536-well plates using a Multidrop Combi (ThermoFisher Scientific, Waltham, MA) dispenser. After the assay plates were incubated at 37 C and 5% CO2 for an overnight, 23 nL of compounds dissolved in DMSO, positive controls or DMSO only was transferred to the assay plate by a Pintool station (Kalypsys, San Diego, CA). The assay plates were incubated at 37 C and 5% CO2 for 5 hr. One uL of LiveBLAzer B/G FRET substrate (Life Technologies) was added using a Flying Reagent Dispenser (Aurora Discovery, San Diego, CA) and the plates were incubated at room temperature for 1.5 hr. Fluorescence intensity (405 nm excitation, 460 nm and 530 nm emissions) was measured using an Envision plate reader (PerkinElmer, Shelton, CT). For cytotoxicity, 3 ul/well of CellTiter-Glo reagent was added into the assay plates using an FRD. After 30 min incubation at room temperature, the luminescence intensity was measured using a ViewLux plate reader (PerkinElmer).

SMILES	outcome
CC1(CO)CN(c2ccccc2)NC1=O (stereo not given)	inactive
CCc1ccc(C=O)cc1	inactive
COC(=O)CCCCCCCC(=O)OC	inactive
O=C(CS(=O)Cc1ccco1)NC/C=C\COc1cc(CN2CCCCC2)ccn1 (stereo not given)	inactive
Cc1cccc(C)c1OCC(C)N (stereo not given)	inactive
COC(=O)[C@@H]1[C@H]2C[C@H]3c4[nH]c5ccccc5c4CCN3C[C@@H]2CC[C@@H]1O	inactive
CCC(C)NC(N)=O (stereo not given)	inactive
O=C(O)c1ccc(Cl)cc1Cl	inactive
C=C(C)C(=O)OCCN(CC)CC	inactive
Cc1ccc(C=O)cc1C	inactive
OCCC(F)(F)C(F)(F)C(F)(F)C(F)(F)C(F)(F)C(F)(F)C(F)(F)C(F)(F)F	inactive
COCCOC(=O)C1=C(C)NC(C)=C(C(=O)OC(C)C)C1c1cccc([N+](=O)[O-])c1 (stereo not given)	inactive
CCCCCCCC/C=C\CCCCCCCC(=O)OCCCC	inactive
ClCCCl	inactive
O=C(O)Cc1cn(-c2ccccc2)nc1-c1ccc(Cl)cc1	inactive
C=Cc1ccccn1	inactive
COc1cc2c(cc1OC)C(=O)CC2	inactive
Nc1ccc2cc(S(=O)(=O)O)cc(O)c2c1	inactive
CC(=O)/C=C/C1C(C)=CCC(C)C1(C)C (stereo not given)	inactive
COc1ccc(Br)c(C)c1	inactive

SMILES	outcome
CC(CO)c1ccccc1 (stereo not given)	inactive
Cc1cccc2nccnc12	inactive
O=C(/N=N/C(=O)OCc1ccccc1)OCc1ccccc1	inactive
C=C(C)C(=O)OCC(C)(C)COC(=O)C(=C)C	inactive
COc1cc2c(cc1OC)[C@@H]1CC(=O)[C@@H](CC(C)C)CN1CC2	inactive
CCCCCCCCCCCCCC	inactive
CNS(=O)(=O)CCc1ccc2[nH]cc(C3CCN(C)CC3)c2c1	inactive
CCCCCCCCC(=O)Cl	inactive
COc1ccc2c(c1OC)C(=O)O[C@@H]2[C@H]1c2c(cc3c(c2OC)OCO3)CCN1C	inactive
O=C(CCN1CCN(CCO)CC1)N1c2ccccc2Sc2ccc(C(F)(F)F)cc21	inactive
O=C(O)CCSSCCC(=O)O	inactive
CCO[Si](CCCS)(OCC)OCC	inactive
O=C(OCc1ccccc1)C(=O)OCc1ccccc1	inactive
Cc1ccc2ccc(Cl)cc2n1	inactive
CCOC(=O)c1ncn2c1CN(C)C(=O)c1cc(F)ccc1-2	inactive
COP(=O)(OC)OC(c1ccc(Cl)cc1)P(=O)(OC)OC (stereo not given)	inactive
CC[C@H](C)C(=O)O[C@H]1C[C@H](O)C=C2C=C[C@H](C)[C@H](CC[C@@H](O)C[C@@H](O)CC(=O)O)[C@H]21	inactive
CN(CCOc1ccc(NS(C)(=O)=O)cc1)CCc1ccc(NS(C)(=O)=O)cc1	inactive
CC1=CCC(C(C)C)=CC1	inactive
CC1(C)S[C@@H]2[C@H](N=CN3CCCCCC3)C(=O)N2[C@H]1C(=O)O	inactive
